Compounds with a hit are over-represented: about 5.6% of the library has one in this group of screens.
PHOSPHO1 inh – PubChem AID 1565; Phosphoethanolamine/phosphocholine phosphatase (Homo sapiens), Q8TCT1; recombinant PHOSPHO1, absorbance phosphatase assay; inhibition, % at 13.3 µM; hit rate 1.1% among 290,000; in the data active = inhibition above about 60%
Target sequence (Q8TCT1 whole entry, looked up): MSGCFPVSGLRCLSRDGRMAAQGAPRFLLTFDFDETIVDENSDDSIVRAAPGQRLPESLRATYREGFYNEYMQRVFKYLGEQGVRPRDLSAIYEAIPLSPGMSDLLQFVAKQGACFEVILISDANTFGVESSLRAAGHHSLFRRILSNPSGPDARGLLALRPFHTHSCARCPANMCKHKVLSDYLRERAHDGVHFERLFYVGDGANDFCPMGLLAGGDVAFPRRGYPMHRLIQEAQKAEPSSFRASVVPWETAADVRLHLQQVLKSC
PfGluPho inh – PfG6PD enzyme inhibitors, primary screen, biochemical, fluorescence intensity, uHTS; glucose-6-phosphate dehydrogenase-6-phosphogluconolactonase (Plasmodium falciparum 3D7); PfGluPho enzyme, NADPH resazurin-diaphorase fluorescence; inhibition, % at 20 µM; hit rate 0.78% among 350,000; AID 504690, 2011;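 active = inhibition reaching at least a set limit at 20 µM in the primary screen, cut at about 59% in these data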
ALR inh – inhibitors of human ALR sulfhydryl oxidase, primary screen, biochemical, H2O2 detection, HRP-luminol luminescence, single point. FAD-linked sulfhydryl oxidase ALR (Homo sapiens), P55789. inhibition, % (concentration not given with the values). hit rate 3.8% among 290,000. purified ALR, DTT oxidation;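 active = mean replicate inhibition above about 79%, with every replicate also reaching it, limit read from the data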
Target sequence (P55789 whole entry, looked up): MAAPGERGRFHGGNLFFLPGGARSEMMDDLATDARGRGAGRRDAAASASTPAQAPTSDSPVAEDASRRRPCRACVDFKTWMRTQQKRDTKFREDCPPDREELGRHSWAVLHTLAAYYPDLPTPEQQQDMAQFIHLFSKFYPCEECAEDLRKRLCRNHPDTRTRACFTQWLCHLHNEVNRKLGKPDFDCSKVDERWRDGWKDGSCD
H9c2 protect – cardioprotection against H2O2-induced cell death, primary screen, uHTS, H9c2 cells, ATPLite luminescence; H9c2 cardiomyocytes, H2O2 injury protection, 2 h; protection from H2O2 cell death, % at 20 µM; hit rate 0.63% among 360,000; AID 588492, 2011;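 active = compounds giving at least 50% protection of heart cells from peroxide-induced death in the single-dose screen, raw or plate-pattern-corrected value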
M18AAP inhibitor – PfM18AAP inhibitors, malaria aminopeptidase, primary screen, biochemical, QFRET, recombinant enzyme; hit rate 1.2% among 290,000; H-Glu-NHMec fluorogenic cleavage; inhibition, % at 7.35 µM; M18 aspartyl aminopeptidase (Plasmodium falciparum 3D7);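 active = inhibition above the campaign mean inhibition over all tested compounds plus 3 SD, cut at about 28% in these data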
Hits are given with their value; i = inactive; ? = inconclusive; nt = no result given.

SMILES	PHOSPHO1 inh	PfGluPho inh	ALR inh	H9c2 protect	M18AAP inhibitor
CC(=O)Nc1cccc(NC(=O)CSc2nnnn2Cc2ccccc2)c1	i	i	98.6	i	i
COc1ccc2c(c1OC)C(=O)OC2Nc1nc(-c2ccc(-c3ccccc3)cc2)cs1 (configuration not stated)	i	i	96	i	i
Cc1ccc(S(=O)(=O)Nc2ccc(F)cc2)cc1C(=O)N1CCOCC1	nt	i	i	i	nt
Nc1cc2ccncc2c2ccccc12	i	i	98.0	i	i
CC(=O)C1=C(C)NC(SCC(N)=O)=C(C#N)C1c1cccnc1 (configuration not stated)	i	i	i	i	i
Cc1ccc(S(=O)(=O)N2CCC(C(=O)Nc3ccc(N4CCOCC4)cc3)CC2)cc1C	nt	i	nt	i	nt
CC(C)CN(C(=O)C1COc2ccccc2O1)c1c(N)n(CC(C)C)c(=O)[nH]c1=O (configuration not stated)	nt	i	i	i	nt
Cc1nnc(SCC(=O)Nc2ccc3c(c2)OCO3)n(N)c1=O	i	i	94	i	i
N/C(=N\O)c1ccc(NC(=O)c2ccc(Br)o2)cc1	i	i	98.5	i	i
CCCc1cc(-c2nc(N)ncc2-c2csc(C)n2)c(O)cc1OC	i	i	i	i	i
O=[N+]([O-])c1ccc(-c2nc(Nc3ccc(O)cc3)c3ccccc3n2)cc1	i	i	i	51.7	i
O=C(CNC(=O)c1cncc(Br)c1)Nc1ccc(F)c(F)c1F	i	i	i	i	i
CC(C)(C)c1ccc(OCCCC(=O)NNC(=O)c2ccccc2O)cc1	nt	i	i	52	nt
O=C(CCl)N1CCN(S(=O)(=O)Cc2ccccc2)CC1	nt	i	i	i	nt
S=c1[nH]nc(Cc2noc3ccccc23)n1-c1ccc(Cl)cc1	i	i	92.3	i	i
Cc1ccc(NC2CCCN(C(=O)CCCN3CCCCC3=O)C2)cc1C (configuration not stated)	i	i	98.5	i	i
Cc1nn(C)cc1C(C(=O)NC1CCCCC1)N(C(=O)Cc1cccs1)c1ccc(Cl)cc1 (configuration not stated)	i	i	i	54.7	i
CC(=O)Nc1c(O)nc(SCC(=O)Nc2cccc(C)c2)[nH]c1=O	i	i	98.1	i	i
Cc1ncc(CO)c(/C=N/Nc2cccc(Cl)n2)c1O	i	i	86.5	i	i
O=Cc1c(N2CCN(c3ccccc3)CC2)nc2ccccn2c1=O	i	i	98.6	i	i
COc1ccc(S(=O)(=O)N2CCC(C(=O)N[C@@H](C)C(=O)NCc3ccccn3)CC2)cc1	nt	i	nt	i	nt
CC[C@]12c3[nH]c4cc(-c5ccco5)ccc4c3CCN1C(=O)[C@@H](CC(=O)NCCCN(C)C)C[C@@H]2C(=O)N1CCN(C(=O)c2ccco2)CC1	nt	i	nt	i	nt
Cc1ccccc1C(=O)Nc1nc(=S)ss1	i	i	i	i	i
CCOC(=O)CSC1=C(C#N)C(c2ccc(F)cc2)C(C(C)=O)=C(C)N1 (configuration not stated)	79.2	i	i	i	i
O=Cc1ccc(Sc2nnc(-c3ccccc3)o2)c([N+](=O)[O-])c1	i	94	?	i	i
SMILES	PHOSPHO1 inh	PfGluPho inh	ALR inh	H9c2 protect	M18AAP inhibitor
Cc1ccc(NC2CCCN(C(=O)c3cccc(-c4ncc[nH]4)c3)C2)cc1C (configuration not stated)	i	i	97	i	i
COc1ccc(OC)c(C2C(C(=O)c3cccs3)=C(O)C(=O)N2CCN2CCOCC2)c1 (configuration not stated)	i	i	i	i	i
S=c1[nH]ncn1/N=C/c1cccc(Oc2ccccc2)c1	97	i	99	i	i
COc1ccccc1NC(=O)c1c[nH]c2ccccc12	nt	i	i	i	i
CCSC1=NSC2=NC(=O)/C(=C\c3coc4ccccc4c3=O)C(=N)N12	i	i	98	i	i
O=C(CSCc1ccccc1)N1CCN(C(=O)c2ccco2)CC1	i	i	i	i	i
O=S(=O)(c1cc(Cl)c(Cl)cc1Cl)N1CCN2CCCC2C1 (configuration not stated)	nt	i	i	i	i
Cc1cc(=O)[nH]c(SCC(=O)c2ccc(C(C)C)cc2)n1	i	i	98.1	i	i
O=C(COC(=O)/C=C/c1ccc(OC(F)F)cc1)Nc1ccc2[nH]c(=O)[nH]c2c1	nt	i	nt	i	nt
O=C(NNc1cc(C(F)(F)F)nc2ccccc12)Nc1cccc(Cl)c1	i	i	i	i	i
CCCn1nnnc1NCc1cccc(OC)c1	i	i	i	i	i
CCc1ccc(N=C2NC(=O)/C(=C/c3ccc(OCC(=O)O)cc3)S2)cc1	i	i	98	i	i
Cc1cccc(-c2nc(CSc3nc4c(c(=O)[nH]3)CCC4)c(C)o2)c1	i	i	98.8	i	i
CCc1cccc(NC(=O)CC2Oc3ccccc3NC2=O)c1 (configuration not stated)	i	i	i	i	i
CCOC(=O)C(CSCC(=O)c1ccc(Cl)cc1)NC(=O)OC(C)(C)C (configuration not stated)	i	i	nt	i	i
CCCn1c(SCC(=O)Nc2cccc(F)c2)nc(O)cc1=O	nt	i	99	i	nt
O=P(COCCOCCOCP(=O)(c1ccccc1)c1ccccc1)(c1ccccc1)c1ccccc1	i	i	i	i	i
Cc1ccc(C(C)C)c(OCc2ccc(C(=O)N/N=C/c3ccc(O)cc3O)cc2)c1	i	i	i	57	i
COc1ccc(-c2nc(-c3ccccc3)c(-c3cc([N+](=O)[O-])ccc3C)[nH]2)cc1O	i	i	i	i	i
OCCN1CCN(CCCN2c3ccccc3Sc3ccc(C(F)(F)F)cc32)CC1	i	i	97.9	i	i
CCNC(=O)Nc1cc(S(=O)(=O)Nc2ccc(OC)cc2)ccc1N1CCOCC1	nt	i	i	i	nt
COc1cc(NC(=O)c2noc(C)c2[N+](=O)[O-])c(OC)cc1Cl	64	i	i	i	i
Nc1nnc(SC2CC(=O)N(c3ccccc3)C2=O)s1 (configuration not stated)	97.6	i	i	i	i
COc1cccc(-c2nc(CS(=O)CC(=O)NC3CCCC3)c(C)o2)c1 (configuration not stated)	i	i	99	i	i
COc1ccc(CN2CCN(CCCc3ccccc3)C(CCO)C2)c(OC)c1 (configuration not stated)	nt	i	i	i	i
SMILES	PHOSPHO1 inh	PfGluPho inh	ALR inh	H9c2 protect	M18AAP inhibitor
CCN(CC)CCN1CCn2c3c(c4cc(C)ccc42)CCCC31 (configuration not stated)	i	i	99	i	i
C=CC[n+]1c(-c2ccc(Cl)cc2Cl)csc1Nc1ccc(NC(C)=O)cc1	i	i	i	i	i
CCc1ccc(C(=O)CSc2ncn[nH]2)cc1	88.5	i	i	i	28.1
COc1ccc(Br)c(Cn2c(C)c(C(=O)NCc3ccccc3C(F)(F)F)sc2=O)c1	nt	nt	nt	i	nt
O=C1CC(Sc2ncccn2)C(=O)N1c1ccccc1 (configuration not stated)	i	i	i	i	i
COc1ccc(-c2ccc3c(c2)C2CC3CCN2C(=O)C2CCCCC2)cc1 (configuration not stated)	nt	i	nt	i	nt
Cc1nc(N)sc1-c1csc(Nc2ncccn2)n1	i	i	nt	i	i
Cc1cc(NC(=O)c2cnn3c(C(F)(F)F)cc(-c4ccccc4)nc23)no1	i	i	i	93.4	i
O=C(CN(c1ccccc1)S(=O)(=O)c1ccccc1)NCCSCc1ccco1	72	i	i	i	i

Screening results (PubChem)
